# Results published in PubChem BioAssay (NCATS).
# Results filed as inconclusive are left out. Where a call stands in place of a potency, no number is given. Activity calls are given as the source filed them. The call rests on the fitted dose curve; in most records, active means well fitted inhibition curve with a large enough effect; inconclusive means small, poorly fitted or top-dose-only effect; inactive means no such curve, though single readings can be large or run the other way.
# System: Zika virus NS2B-NS3 protease (unlinked)
# Assay: Optimization of GU AMC qHTS for Zika virus inhibitors: Unlinked NS2B-NS3 protease assay (AID 1347151); further: nearly all actives have a fitted effect of over 80% in size
# Settings: recombinant ZIKV NS2B-NS3 protease, fluorogenic AMC substrate; series mostly up to 52.5 µM
# In short: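 Unlinked protease (25 nM final); buffer 10 mM Tris-HCl pH 8.0 + 0.01% Tween 20; AMC substrate; 15 min RT, dark; Δfluorescence normalized to no-inhibitor/no-enzyme controls; 4-parameter Hill fit.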
# Potency means the concentration at half of the fitted maximal effect.
row,SMILES,Potency
1,O=C1NC(=O)/C(=C/c2ccc3nccnc3c2)S1,inactive
2,COc1ccccc1CN[C@@H]1CCCN[C@@H]1c1ccccc1,inactive
3,Nc1nc(Cl)nc2c1ncn2[C@@H]1O[C@H](COP(=O)(O)OP(=O)(O)OP(=O)(O)O)[C@@H](O)[C@H]1O,inactive
4,Nc1nc(Nc2ccccc2)nc2c1ncn2[C@@H]1O[C@H](CO)[C@@H](O)[C@H]1O,inactive
5,C[N+](C)(C)CCOP(=O)(O)OP(=O)([O-])OC[C@H]1O[C@@H](n2ccc(N)nc2=O)[C@H](O)[C@@H]1O,inactive
6,Brc1c(Br)c(Br)c2n[nH]nc2c1Br,26.7 µM (active)
7,NCC1OC(O[C@H]2[C@H](O)[C@@H](OC3C(O)C(N)CC(N)C3OC3OC(CO)C(O)C(O)C3N)O[C@@H]2CO)C(N)C(O)C1O (stereo partly drawn),inactive
8,COc1ccc(Br)cc1S(=O)(=O)NC(=O)/C=C/c1ccccc1Cc1ccc2ccccc2c1,5.32 µM (active)
9,CCN1/C(=C/C(C)=O)Sc2ccc(OC)cc21,inactive
10,CC(C)CC(NP(=O)(O)O[C@@H]1O[C@@H](C)[C@H](O)[C@@H](O)[C@H]1O)C(=O)NC(Cc1c[nH]c2ccccc12)C(=O)O (stereo partly drawn),inactive
11,N=c1ccn2c(n1)O[C@H]1[C@H](O)[C@@H](CO)O[C@H]12,inactive
12,CN1CCc2cc(NC(=O)Nc3cccnc3)ccc21,inactive
13,CCCCC#Cc1nc(NC)c2ncn([C@@H]3O[C@H](CO)[C@@H](O)[C@H]3O)c2n1,inactive
14,NC(=S)c1ccc[n+]([C@@H]2O[C@@H](COP(=O)([O-])OP(=O)(O)OC[C@H]3O[C@@H](n4cnc5c(N)ncnc54)[C@H](OP(=O)(O)O)[C@@H]3O)C(O)C2O)c1 (stereo partly drawn),inactive
15,O=P(O)(O)C(Cl)(Cl)P(=O)(O)O,inactive
16,Fc1ccc(C(OCCCc2cnc[nH]2)c2ccc(F)cc2)cc1,inactive
17,Cc1ccccc1CNc1ncnc2c1ncn2C1OC(CO)C(O)C1O (stereo not drawn),inactive

row,SMILES,Potency
1,CC(C)(NS(=O)(=O)c1ccc(Oc2ccc(F)cc2)cc1)C(=O)NO,inactive
2,NC(N)=NC(=O)c1nc(Cl)c(N2CCCCCC2)nc1N,inactive
3,C=CC(C)=C[C@@]1(C)SC(=O)C(C)=C1O,inactive
4,O=C(c1ccc(Cl)cc1)N1CCN(c2ccc([N+](=O)[O-])c3ncccc23)CC1,inactive
5,O=C1/C(=C/c2ccsc2)CC/C1=C\c1cccs1,inactive
6,Nc1ccn([C@@H]2O[C@H](CO)[C@@H](O)[C@@H]2O)c(=O)n1,inactive
7,CCN(CC)c1ncnc2c1ncn2[C@@H]1O[C@H](COP(=O)(O)OP(=O)(O)C(Br)(Br)P(=O)(O)O)[C@@H](O)[C@H]1O,inactive
8,O=C(O)CC[C@@H](C(=O)O)N1C(=O)c2ccccc2C1=O,inactive
9,O=[N+]([O-])c1ccc(CSc2ncnc3c2ncn3[C@@H]2O[C@H](CO)[C@@H](O)[C@H]2O)cc1,inactive
10,C[N+]1(C)C2CC(OC(=O)[C@H](CO)c3ccccc3)CC1C1OC12 (stereo partly drawn),inactive
11,CC1OC1P(=O)(O)O (stereo not drawn),inactive
12,CCCCCCCCCCCCCCCCCC(=O)OC(CC(=O)O)C[N+](C)(C)C (stereo not drawn),inactive
13,O=C(c1ccc(OCCCc2cnc[nH]2)cc1)C1CC1,inactive
14,CN(C)c1nc(N)c(C(=O)N=C(N)N)nc1Cl,inactive
15,OCC1O[C@H]([S-])[C@H](O)[C@@H](O)[C@@H]1O.[Au+] (stereo partly drawn),inactive
16,Fc1cccc(/C=N/N=C/c2cccc(F)c2)c1,inactive
